± gives the standard deviation.
Key:
Details in all cases: modulator concentration 10 µM
[1] = test system: RAW-Dual (murine macrophage reporter line); test: NF-kB reporter (SEAP) activity fold change vs agonist alone; higher = enhanced NF-kB activity
How it was run: (§1)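 Compound reached 10 μM final in each well by pin transfer, onto RAW-Dual murine macrophage reporter cells seeded at 50 000 per well in 384-well plates. After 1 hour at 37 °C, the cells were stimulated overnight with a PRR agonist. SEAP in the supernatant was read with QUANTI-Blue at 620 nm absorbance for NF-κB, and Lucia luciferase was read with QUANTI-Luc luminescence for IRF. Each signal was turned into fold change against the mean agonist-only control on the same plate, and two replicate plates were averaged with propagated errors.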

[2] = test system: RAW-Dual (murine macrophage reporter line); test: IRF reporter (Lucia luciferase) activity fold change vs agonist alone; higher = enhanced IRF activity
How it was run: as §1

[3] = test system: RAW-Dual (murine macrophage reporter line); test: viability score (confluency relative to resting cells, overnight) (fraction); higher = more viable, active = viable (0.7 or more)
How it was run: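 RAW-Dual macrophages in 384-well plates were treated overnight with compound at 10 μM final. IncuCyte imaging recorded confluency, and IncuCyte software built two confluency masks across every imaged well. The viability score expresses confluency relative to resting cells and was judged against a cutoff, which a compound met only if both masks exceeded 70% of resting cells.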

[4] = agonist: CpG ODN 1826 0.5 ug/mL

SMILES | NF-kB reporter [1, 4] | NF-kB reporter ([1]; agonist: LPS 0.1 ug/mL) | NF-kB reporter ([1]; agonist: MPLA […]) | IRF reporter ([2]; agonist: 3'3'-cGAMP 10 ug/mL) | IRF reporter ([2]; agonist: LPS 0.1 ug/mL) | IRF reporter ([2]; agonist: MPLA […]) | viability score [3]
CN1C(=N)NC(=O)C1=Cc1cc(Br)cc(Br)c1O | 0.879 ± 0.099 | 0.898 ± 0.09 | 0.954 ± 0.04 | 0.96 ± 0.069 | 0.951 ± 0.046 | 1.01 ± 0.11 | 0.998 (active)
CCOC(=O)Cc1nnnn1C | 0.888 ± 0.27 | 1.02 ± 0.11 | 1.01 ± 0.14 | 1 ± 0.026 | 1.14 ± 0.15 | 1.17 ± 0.13 | 1 (active)
CN1CCN(C(=O)CN2C(=O)c3cccc4cccc(c34)C2=O)CC1 | 0.881 ± 0.082 | 0.981 ± 0.061 | 0.88 ± 0.091 | 0.971 ± 0.026 | 1.21 ± 0.19 | 0.967 ± 0.26 | 1.01 (active)
Cn1cc(-c2cc(CNC(=O)c3cncc(Br)c3)ccn2)cn1 | 0.92 ± 0.041 | 1.05 ± 0.1 | 1.15 ± 0.065 | 0.872 ± 0.057 | 1.1 ± 0.17 | 1.3 ± 0.41 | 0.943 (active)
O=C1C(=Cc2ccncc2)CCC1=Cc1ccncc1 | 1.03 ± 0.082 | 0.928 ± 0.08 | 0.971 ± 0.12 | 0.993 ± 0.045 | 1.21 ± 0.17 | 1.28 ± 0.27 | 1.01 (active)
CCOc1cc([C@@H](CS(C)(=O)=O)N2C(=O)c3cccc(NC(C)=O)c3C2=O)ccc1OC | 2.72 ± 0.66 | 0.969 ± 0.058 | 1.69 ± 0.15 | 1.01 ± 0.048 | 1.05 ± 0.12 | 1.14 ± 0.15 | 0.977 (active)
Cc1cccc(N(CC(=O)Nc2ccc3c(c2)OCO3)S(C)(=O)=O)c1 | 0.716 ± 0.06 | 0.934 ± 0.068 | 1 ± 0.098 | 0.784 ± 0.04 | 1.19 ± 0.071 | 1.22 ± 0.13 | 1.02 (active)
COCCNCCOc1ccccc1C(C)C | 0.767 ± 0.12 | 1.03 ± 0.084 | 0.899 ± 0.069 | 0.895 ± 0.031 | 1.32 ± 0.26 | 1.26 ± 0.18 | 0.554 (inactive)
O=C(Oc1ccc(O)c(CO)c1)c1ccccc1 | 1.15 ± 0.12 | 1.08 ± 0.071 | 1.06 ± 0.086 | 0.637 ± 0.1 | 0.888 ± 0.098 | 0.769 ± 0.16 | 1 (active)
O=[N+]([O-])c1cc(C(O)(C(F)(F)F)C(F)(F)F)cc([N+](=O)[O-])c1Cl | 1.07 ± 0.085 | 1.03 ± 0.072 | 0.972 ± 0.091 | 0.706 ± 0.029 | 1.22 ± 0.17 | 0.97 ± 0.085 | 0.996 (active)
CCC(C(=O)N1CC(Nc2cnccn2)C1)c1ccccc1 (centres undefined) | 0.995 ± 0.052 | 1.06 ± 0.12 | 0.996 ± 0.14 | 1.03 ± 0.067 | 1.24 ± 0.085 | 1.19 ± 0.09 | 0.984 (active)
CC(C)(C)C1CCc2c(sc(NC(=O)c3cccs3)c2C(=O)N2CCCC2)C1 (centres undefined) | 0.93 ± 0.073 | 1.06 ± 0.061 | 0.993 ± 0.13 | 0.984 ± 0.027 | 1.14 ± 0.12 | 1.03 ± 0.068 | 1.01 (active)
Cc1ccc(-n2ncnc2-c2ccccc2C)cc1Cl | 0.759 ± 0.064 | 0.787 ± 0.044 | 1.14 ± 0.11 | 0.777 ± 0.052 | 1.48 ± 0.12 | 1.65 ± 0.21 | 0.996 (active)
CN(C)c1ncc(NC(=O)c2ccc(Oc3ncccn3)cc2)c(N(C)C)n1 | 0.856 ± 0.086 | 0.953 ± 0.075 | 0.849 ± 0.065 | 0.991 ± 0.053 | 1.2 ± 0.083 | 1.08 ± 0.14 | 0.985 (active)
CCCC1=NN2C(=N)C(=Cc3ccc(OCc4ccc(F)cc4)c(OCC)c3)C(=O)N=C2S1 | 0.992 ± 0.1 | 1.03 ± 0.057 | 0.97 ± 0.084 | 0.965 ± 0.04 | 1.59 ± 0.17 | 1.19 ± 0.073 | 1.01 (active)
S=c1n(CN2CCOCC2)nc(-c2ccccc2Br)n1-c1ccccc1 | 1.08 ± 0.19 | 0.947 ± 0.099 | 0.951 ± 0.073 | 0.884 ± 0.031 | 1.21 ± 0.12 | 1.22 ± 0.17 | 1 (active)
COc1ccc(C2=CC(c3cc(OC)c(OC)c(OC)c3)n3ncnc3N2)cc1 (centres undefined) | 1.26 ± 0.087 | 1.08 ± 0.066 | 1.22 ± 0.087 | 1.15 ± 0.047 | 1.07 ± 0.07 | 1.27 ± 0.15 | 0.985 (active)
COCCOC(=O)C1=C(C)NC(C)=C(C(=O)OC/C=C/c2ccccc2)C1c1cccc([N+](=O)[O-])c1 (centres undefined) | 0.743 ± 0.078 | 0.787 ± 0.037 | 0.938 ± 0.09 | 1 ± 0.057 | 1.18 ± 0.088 | 1.17 ± 0.1 | 1.01 (active)
O=C(O)c1coc(CNC(=O)c2cocc2C(=O)O)c1 | 1.04 ± 0.1 | 1.08 ± 0.08 | 0.902 ± 0.054 | 0.996 ± 0.027 | 1.51 ± 0.21 | 1.14 ± 0.072 | 1.01 (active)
CCOc1ccc(-c2cccc(NC(=O)c3c(F)cccc3F)c2)nn1 | 0.969 ± 0.043 | 1.06 ± 0.088 | 1.13 ± 0.061 | 0.861 ± 0.053 | 1.11 ± 0.21 | 1.23 ± 0.46 | 0.982 (active)
O=C(NCC#CCOc1cccc(C(F)(F)F)c1)Nc1c(F)cccc1F | 0.921 ± 0.077 | 1.13 ± 0.12 | 0.922 ± 0.045 | 0.994 ± 0.051 | 1.07 ± 0.17 | 1.15 ± 0.39 | 1.01 (active)
CCCCNC(=O)Cc1ccc(Br)cc1 | 0.947 ± 0.15 | 0.904 ± 0.11 | 0.913 ± 0.11 | 0.986 ± 0.052 | 1.29 ± 0.25 | 1.4 ± 0.33 | 0.989 (active)
CC1(C)OC(=O)C=CC2(C)C1CC(O)C1(C)C2CCC2(C)C(c3ccoc3)OC(=O)C3OC321 (centres undefined) | 1.29 ± 0.35 | 1.1 ± 0.11 | 1.06 ± 0.14 | 0.944 ± 0.032 | 1.22 ± 0.15 | 1.24 ± 0.17 | 0.99 (active)
O=C(CCC(=O)Nc1ccccc1)NN=Cc1ccc(Cl)cc1 | 1.01 ± 0.06 | 0.993 ± 0.062 | 1 ± 0.08 | 0.98 ± 0.036 | 1.48 ± 0.2 | 1.22 ± 0.13 | 1 (active)
Cc1cccc(-c2nn3c(c2-c2ccnc4ccc(C(N)=O)cc24)CCC3)n1 | 1.08 ± 0.046 | 1.22 ± 0.1 | 1.46 ± 0.12 | 0.903 ± 0.042 | 0.976 ± 0.16 | 1.12 ± 0.28 | 0.99 (active)
O=C(Nc1ccc([N+](=O)[O-])cc1)c1cc(Cl)ccc1O | 1.14 ± 0.18 | 1.02 ± 0.088 | 0.841 ± 0.081 | 0.905 ± 0.033 | 1.17 ± 0.11 | 1.28 ± 0.17 | 0.991 (active)
O=C(NCCn1nc(-c2ccccn2)c2c1CCCC2)c1c(F)cccc1Cl | 1.12 ± 0.062 | 1.19 ± 0.12 | 0.921 ± 0.043 | 0.975 ± 0.049 | 1.1 ± 0.068 | 1.2 ± 0.26 | 1 (active)
